KKLEB tox: CF airway cell cytotoxicity counter-screen; KKLEB CF airway cells viability, ATPlite luminescence, overnight; hits give low values; cells stimulated with P. aeruginosa culture filtrate; activity change (cytotoxicity), % at 5 µM; 360,000 tested, 0.36% active;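 active = corrected activity change at or below -50% at 5 µM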
HIF-2a block: HIF-2a inhibition; inhibition, % at 18.8 µM; AID 624352; 786-0 RCC cells HIF-2a reporter, luciferase luminescence, overnight; 360,000 tested, 0.72% active;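 active = inhibition of the luminescence signal of 40% or more relative to plate controls, in a single-dose primary screen at 18.75 µM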
CF NFkB inh: inhibitors of cystic fibrosis induced NF-kB | inhibition, % at 5 µM | KKLEB NF-kB-GFP reporter, PAF-induced, GFP fluorescence overnight | 360,000 tested, 0.86% active;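 active = at least 50% inhibition at 5 µM, scaled per plate between neutral and stimulator controls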;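 also: PAF is a Pseudomonas aeruginosa culture filtrate used as stimulus; plate controls were PAF-stimulated DMSO wells for no effect and unstimulated DMSO wells for full effect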
Peg3 prom inh: Peg3 promoter activity inhibition. AID 588405. 360,000 tested, 1.7% active. HeLa PEG-Prom luciferase reporter, luminescence, overnight. inhibition, % at 20 µM;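 active = inhibition of at least 50% at 20 µM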
MITF TRPM1 inh: reduces MITF-dependent TRPM1 promoter luciferase signal. SK-MEL-5 TRPM1 promoter luciferase, 24 h. inhibition, % at 12.5 µM. 330,000 tested, 0.83% active;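 active = mean inhibition across replicates of 60% or more, whatever share of single replicates reaches that level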
ABHD5-PLIN5 inh: ABHD5-PLIN5 protein interaction inhibition; Q00G26+Q8WTS1; Split G. princeps luciferase complementation, luminescence, 4 h; inhibition, % at 4 µM; 360,000 tested, 0.78% active;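 active = inhibition above the mean inhibition across every tested compound plus 3 SD, cut at about 22% in these data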;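 also: 0% = DMSO only wells and the 100% control is not disclosed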
Target sequence (Q00G26 whole entry, looked up): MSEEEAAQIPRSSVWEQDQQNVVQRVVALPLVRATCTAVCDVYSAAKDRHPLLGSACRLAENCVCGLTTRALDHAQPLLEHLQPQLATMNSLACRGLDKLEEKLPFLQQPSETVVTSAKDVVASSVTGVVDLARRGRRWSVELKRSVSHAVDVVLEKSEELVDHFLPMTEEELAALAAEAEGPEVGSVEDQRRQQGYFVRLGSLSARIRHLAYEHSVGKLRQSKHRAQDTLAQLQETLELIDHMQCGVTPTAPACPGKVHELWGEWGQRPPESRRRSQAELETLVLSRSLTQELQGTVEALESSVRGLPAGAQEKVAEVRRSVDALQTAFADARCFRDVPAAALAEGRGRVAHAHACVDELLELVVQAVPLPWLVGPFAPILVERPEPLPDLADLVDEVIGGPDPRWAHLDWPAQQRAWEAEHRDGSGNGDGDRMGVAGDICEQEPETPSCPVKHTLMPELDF
Target sequence (Q8WTS1 whole entry, looked up): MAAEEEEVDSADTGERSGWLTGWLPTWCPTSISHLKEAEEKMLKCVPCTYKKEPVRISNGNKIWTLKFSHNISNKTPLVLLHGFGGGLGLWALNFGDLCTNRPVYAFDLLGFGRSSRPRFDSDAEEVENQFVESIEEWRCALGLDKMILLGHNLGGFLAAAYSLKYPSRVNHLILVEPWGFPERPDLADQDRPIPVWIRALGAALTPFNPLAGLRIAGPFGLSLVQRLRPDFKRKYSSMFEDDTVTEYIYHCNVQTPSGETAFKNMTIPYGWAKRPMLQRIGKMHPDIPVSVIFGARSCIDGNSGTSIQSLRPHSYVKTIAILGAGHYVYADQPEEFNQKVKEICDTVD
ABHD5-PLIN5 conf: ABHD5-PLIN5 interaction inhibition, confirmed; shares compounds with ABHD5-PLIN5 inh; biochemical ABHD5-PLIN5 interaction, luminescence; inhibition, % at 4 µM; 2,200 tested, 67% active; AID 651612; in the data active = inhibition above about 23%;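 also: 0% = DMSO vehicle wells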
HNF4 split-luc: active in HNF4 split-luciferase counter-screen for ABHD5-PLIN5 inhibitors | shares compounds with ABHD5-PLIN5 inh | inhibition, % at 4 µM | 2,200 tested, 77% active | HNF4 dimerization, luminescence, biochemical;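 active = mean inhibition across replicate wells exceeding the computed hit threshold, cut at about 13% in these data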;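 also: light from luciferase halves that rejoin when HNF4 fusion proteins dimerize; 0% = DMSO only wells and the 100% control is not given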
Numbers without * were called inactive; . = no result shown. This is a sample that favours compounds with a hit; in the whole collection about 3.1% have one here.

SMILES	KKLEB tox	HIF-2a block	CF NFkB inh	Peg3 prom inh	MITF TRPM1 inh	ABHD5-PLIN5 inh	ABHD5-PLIN5 conf	HNF4 split-luc
Cc1cccc(NC(=O)CSc2nnc(-c3cnccn3)n2Cc2ccco2)c1	2	0	20	-5	-3	68*	11	11
CCc1nc2ccc(C(=O)Nc3ccc(C(N)=O)cc3)cn2c1N(CCC(C)C)CCN(C)C	0	0	-8	-9	.	0	.	.
Cc1cccc(NC(=O)c2ccc([N+](=O)[O-])s2)c1C	4	-27	12	-19	8	-6	.	.
Cc1cccc(NC(=O)CSc2nnc(-c3ccco3)c(-c3ccco3)n2)c1	-3	9	7	8	11	26*	90*	67*
CCc1c(C)sc(NC(=O)c2noc(C)c2[N+](=O)[O-])c1C#N	-2	-5	-5	13	2	-5	.	.
COc1cccc2c(N/N=C/c3ccc(O)c(O)c3)cc(C)nc12	-2	-77	-16	-93	-23	-6	.	.
CN(C)c1ccc(C=c2c3cc([N+](=O)[O-])ccc3n3c2cc(-c2ccccc2)[n+]3C)cc1	-52*	75*	-30	106*	95*	26*	101*	48*
CC1CN(Cc2c(O)ccc3c2oc(=O)c2ccccc23)CC(C)O1 (stereo not given)	-2	-16	-7	-34	-25	49*	72*	44*
CC(C)(C)NC(=O)CN(CCN1CCOCC1)C(=O)CNS(=O)(=O)c1ccccc1	0	8	-7	8	-8	7	.	.
COc1ccc(S(=O)(=O)Nc2ccc(Oc3ccsc3C(=O)O)cc2)cc1	6	9	4	19	4	-6	.	.
O=C(C[C@H]1C[C@H](C(=O)N2CCOCC2)[C@@]2(CCC3CCCC3)c3[nH]c4cc(-c5ccco5)ccc4c3CCN2C1=O)NCCc1ccccn1	-8	-6	18	18	14	23*	11	17*
COc1ccc(-c2nn(-c3ccccc3)cc2C(=O)N2CCOCC2)cc1	8	3	-17	11	5	7	.	.
Cc1ccc(C(=O)Nc2cccnc2N2CCN(C)CC2)cc1	6	7	4	14	12	1	.	.
COc1cccc(C=C(C(C)=O)C(=O)c2ccccc2)c1	.	17	.	.	.	77*	87*	80*
CCN(CC(=O)Nc1ccc2c(c1)OCCO2)C(=O)C(C)Oc1ccc(F)cc1 (stereo not given)	-11	5	-6	10	-4	4	.	.
CCOc1cc2c3c(c1)C(C)=CC(C)(C)N3C(=O)C2=O	-3	14	29	17	15	10	.	.
COc1cc(N(C)C)ccc1C=c1c2ccccc2n2c1cc(-c1ccccc1)[n+]2C	-26	90*	-64	100*	110*	24*	22	26*
Cc1ccc2nc(N(CCCN(C)C)C(=O)c3cc(-c4cccs4)nc4ccccc34)sc2c1	-14	-1	33	107*	44	25*	14	1
CCN(CC(=O)Nc1c(F)cccc1F)C(=O)c1cccc(S(=O)(=O)N2CCCc3ccccc32)c1	8	14	-10	24	10	7	.	.
NC(=O)NC(=O)COC(=O)/C=C/c1cccc(Br)c1	11	6	-11	6	1	4	.	.
Cc1ccc2nc(-c3ccco3)c(CC3CCCCC3)n2c1	-10	-47	23	-35	.	35*	17	22*
Cc1cccc(C)c1NC(=O)C(c1ccnc2ccccc12)n1c(=O)c(-c2ccco2)nc2ccccc21 (stereo not given)	.	-2	.	.	.	45*	52*	13*
COc1cc(C=C2CCCC(=Cc3ccc(OCC4CO4)c(OC)c3)C2=O)ccc1OCC1CO1 (stereo not given)	-45	13	86*	93*	.	24*	37*	21*
O=C(COC(=O)c1ccc([N+](=O)[O-])cc1)Nc1cccnc1Cl	26	17	-28	12	10	6	.	.
O=S1(=O)CC2SC(=S)N(Cc3ccccc3)C2C1 (stereo not given)	12	9	-18	-4	.	3	.	.
SMILES	KKLEB tox	HIF-2a block	CF NFkB inh	Peg3 prom inh	MITF TRPM1 inh	ABHD5-PLIN5 inh	ABHD5-PLIN5 conf	HNF4 split-luc
COc1cc(CNC(=O)Nc2nc(C(N)CCc3ccccc3)cs2)cc(OC)c1OC (stereo not given)	-17	2	13	40	.	5	.	.
CC(C)/C=C1\CC/C(=C\c2cccnc2)C1=O	13	3	-30	8	5	39*	75*	58*
COc1cc(OC)nc(C(NC(=O)C2CCN(Cc3ccc(N(C)C)cc3)CC2)c2ccc(F)cc2)n1 (stereo not given)	-11	-4	1	6	.	5	.	.
COc1cc(N2C(=O)C=CC2=O)ccc1N1C(=O)C=CC1=O	-32	85*	78*	111*	74*	52*	75*	111*
O=C(c1ccccc1NS(=O)(=O)c1ccc([N+](=O)[O-])cc1[N+](=O)[O-])N1O[C@@H]2C=C[C@H]1C2	0	-16	11	7	16	27*	49*	74*
CCN1C(=NCc2ccc(OC)cc2)N[C@@H](c2ccccc2)C(C(=O)OC)=C1C	6	-1	-3	-29	-6	-5	.	.
O=C(O)CC(O)(CC(=O)O)C(=O)O	3	18	11	1	.	23*	80*	23*
CCOc1cc(/C=C2\C(=O)N(Cc3ccco3)C(C)=C2C(=O)OC)ccc1O	-4	13	-2	1	12	52*	37*	63*
CC(=O)Nc1ccc2c(=O)n(-c3ccccc3)sc2c1	10	-96	33	-61	.	79*	69*	117*
COCCSc1nnc(NC(=O)C2CC(=O)N(CCc3ccc(F)cc3)C2)s1 (stereo not given)	14	13	-11	-4	9	4	.	.
c1ccc(-c2csc(Nc3ccc4c(c3)OCCO4)n2)cc1	1	-222	-30	-205	-22	-6	.	.
COc1ccc(Cl)c2sc(N(CCN(C)C)C(=O)c3ccc4c(c3)OCCO4)nc12	-11	-9	26	2	-8	8	.	.
CN1C/C(=C\c2ccc(N3CCOCC3)cc2)C(=O)/C(=C/c2ccc(N3CCOCC3)cc2)C1	19	10	-64	-10	32	30*	53*	42*
Cc1ccc(NC(=O)c2cc(-c3ccc(C)o3)nc3ccccc23)cc1	-4	-19	-11	-3	-3	35*	38*	40*
COC(=O)N=Nc1c(O)[nH]c2ccc(Br)cc12	20	-19	-53	-2	10	-4	.	.
CC1=NN(C(=O)c2ccc(Cn3nc(C)cc3C)o2)C(O)(C(F)(F)F)C1 (stereo not given)	12	9	3	7	-6	58*	6	-2

Screens: PubChem BioAssay, several laboratories
